These results are taken from PubChem BioAssay (EPA / NIEHS).

“And” between values parts separate entries of the source, which are not always exact repeats. Equal values may be shown once. Records with an inconclusive call do not appear. The source made the active and inactive calls. Rule for the calls, unless noted: active = hit-call score of the fitted dose curve at least 0.9, where 1 is the maximum; inactive = score below 0.9.

For assay [1], the target named is Paired box protein Pax-6 (Homo sapiens) (UniProt P26367). The assay is described as follows: ATG_Pax6_CIS: Attagene CIS-FACTORIAL HepG2 Assay for human Paired Box 6 (PAX6) (AID 2282956). Conditions: HepG2 CIS-FACTORIAL PAX6 reporter transcription, RNA readout; actives raise or lower the signal. Put shortly:
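Multiplexed cis-reporter HepG2 system; 24 h treatment; reporter mRNA read by RT-PCR/CE fluorescence; bidirectional fit vs DMSO.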

A short description of assay [2]: ATG_PXRE_CIS: Attagene CIS-FACTORIAL HepG2 Assay for human Pregnane X Receptor Element (PXRE) (AID 2282957). To be noted: HepG2 Attagene CIS-FACTORIAL PXRE reporter, mRNA; actives raise or lower the signal. The essentials: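 HepG2 cells transiently transfected with cis-regulated multiple reporter transcription units; endogenous factor activity measured as reporter mRNA 24 h after dosing. RT-PCR, fluorescent primer extension, HpaI digestion, capillary electrophoresis; bidirectional fit versus DMSO baseline.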

Assay [3] in a line: ATG_PPRE_CIS: Attagene CIS-FACTORIAL HepG2 Assay for human Peroxisome Proliferator-activated Response Element (PPRE) (AID 2282958). Conditions: HepG2 PPRE cis-element reporter, Attagene transcription factor profiling; actives raise or lower the signal. The essentials: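 In this cell-based multiplex, a PPRE cis element drives a reporter sequence in transiently transfected HepG2 cells. Following 24 h treatment, labeled cDNA amplicons are sized and quantified by capillary electrophoresis, with DMSO defining baseline.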

Assay [4] in a line: ATG_RORE_CIS: Attagene CIS-FACTORIAL HepG2 Assay for human RAR-related Orphan Receptor Element (RORE) (AID 2282959). To be noted: HepG2 Attagene cis-factorial RORE reporter, mRNA; actives raise or lower the signal. Put shortly:
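Endogenous factor activity at a cis response element is read as reporter transcript levels in HepG2 cells, 24 h post-dose. Transcripts are quantified by RT-PCR with capillary electrophoresis, and data fitted in both directions against DMSO.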

Assay [5] in a line: ATG_Sox_CIS: Attagene CIS-FACTORIAL HepG2 Assay for human SRY-box transcription factor (SOX) (AID 2282960). Conditions: HepG2 Attagene cis-factorial SOX reporter, mRNA; actives raise or lower the signal. The essentials: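 Measures mRNA induction of a SOX1-associated reporter in HepG2 after 24 h dosing. Fluorescently labelled RT-PCR fragments are separated by capillary electrophoresis, and gain or loss relative to DMSO control is fitted.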

Assay [6] deals with Transcription factor Sp1 (Homo sapiens) (UniProt P08047). As to the kind of experiment: ATG_Sp1_CIS: Attagene CIS-FACTORIAL HepG2 Assay for human Specificity Protein 1 (Sp1) (AID 2282961). Conditions: HepG2 Sp1 cis-reporter transcription, actives raise or lower the signal. Put shortly:
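Cells: HepG2, transiently transfected with cis-regulated multiplexed reporters. Exposure: 24 h. Detection: reporter transcripts amplified, fluorescently labeled, restriction-digested and sized by capillary electrophoresis. Analysis: bidirectional fit relative to DMSO.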

The nature of assay [7]: ATG_SREBP_CIS: Attagene CIS-FACTORIAL HepG2 Assay for human Sterol Regulatory Element Binding (SREBP) (AID 2282962). To be noted: HepG2 Attagene cis-factorial SREBP reporter, mRNA; actives raise or lower the signal. The essentials: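 mRNA induction of transfected cis-promoter reporters in HepG2 cells, 24 h post-dose. Detection: RT-PCR with 6-FAM-labelled products, HpaI digest, capillary electrophoresis. DMSO served as negative control and baseline.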

In assay [8] the target is Signal transducer and activator of transcription 3 (Homo sapiens) (UniProt P40763). The assay is described as follows: ATG_STAT3_CIS: Attagene CIS-FACTORIAL HepG2 Assay for human Signal Transducer and Activator of Transcription 3 (STAT3) (AID 2282963). To be noted: HepG2, Attagene cis-factorial STAT3 reporter transcription; actives raise or lower the signal. The essentials:
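Endogenous STAT3-responsive cis-element activity was read in transiently transfected HepG2 cells after 24 h treatment. Reporter transcripts were quantified via RT-PCR and capillary electrophoresis, with DMSO as negative control and bidirectional curve fitting.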

Assay [9] in a line: ATG_TA_CIS: Attagene CIS-FACTORIAL HepG2 Assay for human TA Basal Promoter (AID 2282964). To be noted: HepG2 Attagene CIS-factorial TA basal promoter reporter; actives raise or lower the signal. The essentials:
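Steps: transfect HepG2 with MRTUs; dose 24 h; isolate RNA, DNase-treat, reverse-transcribe; PCR and FAM-label reporter cDNA; digest with HpaI 2h at 37 C; run capillary electrophoresis. Activity fitted both directions against DMSO.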

Assay [10] in a line: ATG_TCF_b_cat_CIS: Attagene CIS-FACTORIAL HepG2 Assay for human T-Cell-Factor with beta-catenin (TCF/b-cat) (AID 2282965). To be noted: HepG2 TCF/beta-catenin cis-reporter transcription, actives raise or lower the signal. Put shortly:
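Endogenous TCF/LEF activity read as reporter transcript level via RT-PCR and capillary electrophoresis fluorescence in transfected HepG2, 24 h exposure; gain or loss of signal fitted against DMSO controls.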

Assay [11] in a line: ATG_TAL_CIS: Attagene CIS-FACTORIAL HepG2 Assay for human TAL Basal Promoter (AID 2282966).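 Note: background control endpoint measuring basal TAL promoter reporter mRNA not a specific factor.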 Conditions: HepG2 Attagene cis-factorial TAL promoter reporter; actives raise or lower the signal. The essentials: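 HepG2 cells were transiently transfected with promoter-driven multiplexed reporter units and dosed for 24 h. Reporter mRNA was measured by RT-PCR with capillary electrophoresis fluorescence; bidirectional fits used DMSO as baseline, serving as a background control.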

Assay [12] can be described thus: ATG_TGFb_CIS: Attagene CIS-FACTORIAL HepG2 Assay for human Transforming Growth Factor (TGF) (AID 2282967). To be noted: HepG2 Attagene CIS TGFb reporter, mRNA transcription; actives raise or lower the signal. Put shortly:
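Cells were dosed for 24 hours, after which total RNA was reverse-transcribed and reporter sequences amplified, labeled and sized by capillary electrophoresis. Activity was fitted in both directions against DMSO.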

A short description of assay [13]: ATG_VDRE_CIS: Attagene CIS-FACTORIAL HepG2 Assay for human Vitamin D Receptor Element (VDRE) (AID 2282968). Conditions: HepG2 VDRE cis-reporter transcription, actives raise or lower the signal. Put shortly: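 Reporter mRNA induction, quantified by capillary electrophoresis of fluorescently labelled RT-PCR products, was read 24 h after dosing HepG2 cells carrying transiently transfected cis-regulated reporter units; gain or loss relative to DMSO.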

In assay [14] the target is Nuclear receptor subfamily 1 group I member 3 (Homo sapiens) (UniProt Q14994). The assay is described as follows: ATG_CAR_TRANS: Attagene TRANS-FACTORIAL HepG2 Assay for human Constitutive Androstane Receptor (CAR) (AID 2282969; active = hit-call score of the fitted dose curve at least 0.9, where 1 is the maximum;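 note: activators raise reporter mRNA above DMSO so AC50 marks induction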). To be noted: HepG2 Attagene TRANS-FACTORIAL CAR reporter. Put shortly: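 Readout is reporter mRNA induction, quantified by fluorescent primer extension and capillary electrophoresis after RT-PCR. Cells were HepG2 transiently carrying chimeric NR-Gal4 constructs with GAL4-UAS reporters, treated for 24 h; activity scored upward from DMSO.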
Chain of Nuclear receptor subfamily 1 group I member 3 (Homo sapiens) (Q14994 whole entry, looked up, the tested form may be a part): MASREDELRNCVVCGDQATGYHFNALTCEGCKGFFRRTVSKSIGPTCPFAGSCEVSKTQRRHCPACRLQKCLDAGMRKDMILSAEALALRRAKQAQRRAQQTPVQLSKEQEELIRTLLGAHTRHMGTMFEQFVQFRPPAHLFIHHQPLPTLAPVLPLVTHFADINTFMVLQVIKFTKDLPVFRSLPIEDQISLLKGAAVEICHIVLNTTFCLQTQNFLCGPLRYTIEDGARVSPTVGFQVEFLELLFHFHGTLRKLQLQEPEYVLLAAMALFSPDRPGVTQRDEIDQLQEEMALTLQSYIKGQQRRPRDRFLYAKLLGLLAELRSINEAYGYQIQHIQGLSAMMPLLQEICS

The target in assay [15] is Estrogen receptor (Homo sapiens) (UniProt P03372). As to the kind of experiment: ATG_ERa_TRANS: Attagene TRANS-FACTORIAL HepG2 Assay for human Estrogen Receptor alpha (ERa) (AID 2282970; active = hit-call score of the fitted dose curve at least 0.9, where 1 is the maximum). To be noted: HepG2 Attagene TRANS ERa GAL4 reporter, mRNA. The essentials: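 HepG2 cells transiently transfected with multiplexed GAL4-UAS reporter units; ERa activity read via exogenous chimeric NR-Gal4 protein. After 24 hour compound exposure, reporter mRNA measured by RT-PCR with 6-FAM labelling and capillary electrophoresis; gain-of-signal fitted relative to DMSO.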
Chain of Estrogen receptor (Homo sapiens) (P03372 whole entry, looked up, the tested form may be a part): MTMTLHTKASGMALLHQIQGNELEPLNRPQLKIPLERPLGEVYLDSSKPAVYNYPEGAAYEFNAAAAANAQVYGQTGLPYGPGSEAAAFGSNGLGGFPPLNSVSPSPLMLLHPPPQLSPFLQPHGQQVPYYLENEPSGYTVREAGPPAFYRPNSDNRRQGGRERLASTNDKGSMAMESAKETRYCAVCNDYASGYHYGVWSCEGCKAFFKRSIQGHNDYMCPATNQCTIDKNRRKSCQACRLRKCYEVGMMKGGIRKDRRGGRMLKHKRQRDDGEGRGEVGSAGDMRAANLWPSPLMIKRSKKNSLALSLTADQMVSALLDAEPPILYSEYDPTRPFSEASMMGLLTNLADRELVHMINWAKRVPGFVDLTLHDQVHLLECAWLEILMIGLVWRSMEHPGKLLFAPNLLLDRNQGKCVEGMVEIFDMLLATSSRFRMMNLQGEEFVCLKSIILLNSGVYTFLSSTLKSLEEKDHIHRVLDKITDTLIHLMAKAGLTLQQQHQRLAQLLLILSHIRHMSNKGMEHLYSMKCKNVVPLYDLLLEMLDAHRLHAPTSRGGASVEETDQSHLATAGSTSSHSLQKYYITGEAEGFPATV

For assay [16], the target named is Steroid hormone receptor ERR1 (Homo sapiens) (UniProt P11474). As to the kind of experiment: ATG_ERRa_TRANS: Attagene TRANS-FACTORIAL HepG2 Assay for human Estrogen-Related Receptor alpha (ERRa) (AID 2282971; active = hit-call score of the fitted dose curve at least 0.9, where 1 is the maximum). Conditions: HepG2 Attagene TRANS reporter, ERRa transactivation. The essentials:
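HepG2 cells transiently transfected with multiplexed GAL4-UAS reporter units reading chimeric ERRa-Gal4 activity; 24 h compound exposure. Reporter mRNA measured by RT-PCR, 6-FAM labelling, HpaI digest and capillary electrophoresis; gain of signal fitted versus DMSO baseline.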

Assay [17] concerns the target X-box-binding protein 1 (Homo sapiens) (UniProt P17861). The assay is described as follows: ATG_Xbp1_CIS: Attagene CIS-FACTORIAL HepG2 Assay for human X-box Binding Protein 1 (XBP1) (AID 2282972). Conditions: HepG2 XBP1 cis-element reporter, Attagene multiplex; actives raise or lower the signal. Put shortly: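 Fluorescence-labelled cDNA fragments from reporter transcripts, separated by capillary electrophoresis, give the signal. Source: HepG2 cells transfected with promoter-driven reporter units, harvested 24 h post-dose. DMSO served as reference for bidirectional curve fitting.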

Assay [18] can be described thus: ATG_M_19_TRANS: Attagene TRANS-FACTORIAL HepG2 Assay for M19 Transcription Factor (Internal Marker) (AID 2282974; active = hit-call score of the fitted dose curve at least 0.9, where 1 is the maximum). Conditions: HepG2 Attagene TRANS-FACTORIAL M19 internal marker reporter. Put shortly: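 Reporter mRNA induction was measured in transfected HepG2 cells 24 h after dosing. Endpoint fitted upward relative to DMSO and serves as a background control within the multiplexed TRANS panel.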

The nature of assay [19]: ATG_GAL4_TRANS: Attagene TRANS-FACTORIAL HepG2 Assay for GAL4 (Internal Marker) (AID 2282976; active = hit-call score of the fitted dose curve at least 0.9, where 1 is the maximum). To be noted: HepG2 Attagene TRANS GAL4 internal marker reporter. The essentials: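 HepG2 cells transiently transfected with multiplexed GAL4-UAS reporter constructs were dosed for 24 h. Reporter mRNA was measured by RT-PCR, 6-FAM primer extension, HpaI digestion and capillary electrophoresis, and gain of signal was fitted relative to DMSO.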

The target of assay [20] is Estrogen-related receptor gamma (Homo sapiens) (UniProt P62508). As to the kind of experiment: ATG_ERRg_TRANS: Attagene TRANS-FACTORIAL HepG2 Assay for human Estrogen-Related Receptor gamma (ERRg) (AID 2282977; active = hit-call score of the fitted dose curve at least 0.9, where 1 is the maximum;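 note: hits increase reporter signal over DMSO so potencies reflect activators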). Conditions: HepG2 Attagene TRANS reporter, ERRg transactivation. The essentials:
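Transfect HepG2 with multiple GAL4-UAS reporter transcription units; dose chemicals 24 h; isolate RNA, reverse-transcribe with oligo(dT), PCR-amplify, label with 6-FAM, digest with HpaI; size fragments by capillary electrophoresis. DMSO serves as negative control.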

Chain of Transcription factor Sp1 (Homo sapiens) (P08047 whole entry, looked up): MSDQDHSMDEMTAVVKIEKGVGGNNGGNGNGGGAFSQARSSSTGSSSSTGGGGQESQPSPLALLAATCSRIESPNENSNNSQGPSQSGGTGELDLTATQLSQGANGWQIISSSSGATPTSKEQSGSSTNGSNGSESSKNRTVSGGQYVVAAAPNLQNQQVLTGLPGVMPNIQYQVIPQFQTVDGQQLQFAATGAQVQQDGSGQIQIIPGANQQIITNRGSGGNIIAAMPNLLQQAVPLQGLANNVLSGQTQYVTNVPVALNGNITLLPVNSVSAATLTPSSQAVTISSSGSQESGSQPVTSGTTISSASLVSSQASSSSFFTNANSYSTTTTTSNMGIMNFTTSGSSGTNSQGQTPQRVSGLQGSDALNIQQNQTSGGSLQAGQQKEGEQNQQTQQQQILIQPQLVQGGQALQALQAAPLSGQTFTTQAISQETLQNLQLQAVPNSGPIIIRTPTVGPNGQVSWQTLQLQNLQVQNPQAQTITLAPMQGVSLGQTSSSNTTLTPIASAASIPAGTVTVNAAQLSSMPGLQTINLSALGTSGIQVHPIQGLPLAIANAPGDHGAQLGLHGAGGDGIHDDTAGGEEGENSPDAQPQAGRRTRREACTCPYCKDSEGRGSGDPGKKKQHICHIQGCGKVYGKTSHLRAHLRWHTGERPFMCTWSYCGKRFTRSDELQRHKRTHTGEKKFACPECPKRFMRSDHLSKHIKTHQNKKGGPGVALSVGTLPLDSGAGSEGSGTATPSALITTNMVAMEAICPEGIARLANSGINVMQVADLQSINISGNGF
Chain of Signal transducer and activator of transcription 3 (Homo sapiens) (P40763 whole entry, looked up): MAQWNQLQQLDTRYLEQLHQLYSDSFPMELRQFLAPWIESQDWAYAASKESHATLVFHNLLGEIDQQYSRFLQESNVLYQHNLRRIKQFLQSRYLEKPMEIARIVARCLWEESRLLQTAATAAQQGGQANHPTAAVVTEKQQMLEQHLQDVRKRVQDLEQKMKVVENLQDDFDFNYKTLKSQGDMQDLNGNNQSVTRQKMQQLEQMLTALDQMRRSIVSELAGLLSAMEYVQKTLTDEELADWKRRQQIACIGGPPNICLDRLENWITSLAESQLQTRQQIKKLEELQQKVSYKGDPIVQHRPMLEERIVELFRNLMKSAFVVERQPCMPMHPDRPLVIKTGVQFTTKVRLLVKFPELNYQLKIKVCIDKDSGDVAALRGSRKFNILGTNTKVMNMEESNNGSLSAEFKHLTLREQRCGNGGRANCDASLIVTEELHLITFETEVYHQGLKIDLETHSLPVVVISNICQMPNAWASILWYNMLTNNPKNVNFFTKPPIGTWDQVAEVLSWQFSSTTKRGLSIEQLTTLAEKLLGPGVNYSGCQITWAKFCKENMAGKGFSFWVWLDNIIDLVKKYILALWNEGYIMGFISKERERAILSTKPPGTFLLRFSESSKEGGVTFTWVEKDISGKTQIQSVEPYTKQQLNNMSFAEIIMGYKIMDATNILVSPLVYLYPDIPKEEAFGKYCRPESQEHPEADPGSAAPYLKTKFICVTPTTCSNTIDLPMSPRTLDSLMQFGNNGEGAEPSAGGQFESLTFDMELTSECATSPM
Chain of Paired box protein Pax-6 (Homo sapiens) (P26367 whole entry, looked up): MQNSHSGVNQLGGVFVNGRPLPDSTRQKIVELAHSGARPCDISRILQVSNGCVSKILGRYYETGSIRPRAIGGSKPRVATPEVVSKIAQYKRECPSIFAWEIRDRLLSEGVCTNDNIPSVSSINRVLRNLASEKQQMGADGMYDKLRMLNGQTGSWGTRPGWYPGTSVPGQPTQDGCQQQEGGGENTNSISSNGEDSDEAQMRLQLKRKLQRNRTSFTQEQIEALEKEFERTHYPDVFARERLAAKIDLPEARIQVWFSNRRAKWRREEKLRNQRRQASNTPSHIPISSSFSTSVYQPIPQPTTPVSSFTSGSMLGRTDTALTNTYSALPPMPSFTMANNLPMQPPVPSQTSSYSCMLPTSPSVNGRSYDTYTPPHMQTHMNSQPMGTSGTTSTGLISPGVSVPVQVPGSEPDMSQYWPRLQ
Chain of Steroid hormone receptor ERR1 (Homo sapiens) (P11474 whole entry, looked up, the tested form may be a part): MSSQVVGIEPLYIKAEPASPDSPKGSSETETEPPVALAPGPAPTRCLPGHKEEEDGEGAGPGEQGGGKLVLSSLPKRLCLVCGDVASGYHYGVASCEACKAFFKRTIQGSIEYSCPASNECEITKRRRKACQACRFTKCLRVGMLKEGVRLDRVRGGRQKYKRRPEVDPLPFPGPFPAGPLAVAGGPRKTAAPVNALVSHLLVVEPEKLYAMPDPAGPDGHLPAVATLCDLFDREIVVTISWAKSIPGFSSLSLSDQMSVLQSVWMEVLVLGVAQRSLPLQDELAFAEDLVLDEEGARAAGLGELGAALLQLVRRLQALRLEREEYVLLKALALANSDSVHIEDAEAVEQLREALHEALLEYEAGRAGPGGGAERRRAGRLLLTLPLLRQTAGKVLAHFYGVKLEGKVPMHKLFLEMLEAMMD
Chain of X-box-binding protein 1 (Homo sapiens) (P17861 whole entry, looked up, the tested form may be a part): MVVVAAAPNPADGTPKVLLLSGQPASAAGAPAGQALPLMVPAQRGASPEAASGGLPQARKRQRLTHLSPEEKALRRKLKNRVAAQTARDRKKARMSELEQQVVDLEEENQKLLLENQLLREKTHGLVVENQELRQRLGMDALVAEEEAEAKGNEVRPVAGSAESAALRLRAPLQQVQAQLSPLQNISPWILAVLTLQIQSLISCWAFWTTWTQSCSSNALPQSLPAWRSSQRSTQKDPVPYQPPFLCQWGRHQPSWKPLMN
Chain of Estrogen-related receptor gamma (Homo sapiens) (P62508 whole entry, looked up, the tested form may be a part): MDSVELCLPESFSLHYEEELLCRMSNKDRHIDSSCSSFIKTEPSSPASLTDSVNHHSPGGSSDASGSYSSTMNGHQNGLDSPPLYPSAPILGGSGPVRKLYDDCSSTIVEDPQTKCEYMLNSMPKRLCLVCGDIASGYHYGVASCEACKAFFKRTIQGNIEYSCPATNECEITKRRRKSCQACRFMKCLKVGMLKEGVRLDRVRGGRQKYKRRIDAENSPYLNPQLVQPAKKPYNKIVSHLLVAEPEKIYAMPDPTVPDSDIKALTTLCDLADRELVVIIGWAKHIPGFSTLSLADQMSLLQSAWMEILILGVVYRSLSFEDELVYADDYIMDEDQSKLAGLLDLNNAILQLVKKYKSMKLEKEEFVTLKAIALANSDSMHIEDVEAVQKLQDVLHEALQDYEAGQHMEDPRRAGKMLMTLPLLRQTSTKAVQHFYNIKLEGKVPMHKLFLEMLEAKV

A word on the AC50: it is the midpoint of the concentration-response curve, whichever way the signal moves. Consider `CC(C)(O)c1ccc(CNC(=O)c2cccnc2Oc2ccc3nonc3c2)cc1`, for which the call in assay [1], in assay [3], in assay [4], in [5], in [6] and in [8] was inactive. Moreover, the outcome in assay [9], in assay [10], in assay [11], in assay [12], in assay [14] and in assay [15] was inactive. Further, the molecule was classed as inactive in [16] and in [17]. The values for the AC50 in assay [2], in assay [7] and in assay [13] were 7.65 µM (active), 50.9 µM (active) and 33.2 µM (active), respectively.

For `CC(=O)N1CCN(c2ccc(OC[C@H]3CO[C@](Cn4ccnc4)(c4ccc(Cl)cc4Cl)O3)cc2)CC1`, the AC50 in assay [1] was 10 µM (active); in assay [2], 0.942 µM (active); in [4], 1.58 µM (active); in [6], 49.9 µM (active); in assay [7], 5.24 µM (active); in assay [9] it was 4.84 µM (active). In addition, the AC50 is 5.19 µM (active) in assay [10], 8.88 µM (active) in assay [13] and 18.3 µM (active) in [17]. Moreover, the result in [3], in assay [5], in assay [8], in assay [11], in assay [12] and in assay [15] was inactive. Further, the outcome in assay [18] was inactive.

Regarding `O=CCCCC=O`, the call in assay [1], in [2], in assay [3], in assay [4], in [5] and in [6] was inactive. Further, the molecule was called inactive in assay [7], in assay [8], in [9], in assay [11], in assay [12] and in assay [13]. For the same molecule, the molecule was classed as inactive in assay [15], in [16], in assay [18], in assay [19] and in assay [20]. Moreover, the AC50 in assay [10] was 71.9 µM (active) and 100 µM (active).
